Screens: PubChem, NMMLSC
In the library only some 3.5% were active in any assay of this set; here they are far more common.
BoNT-F LC inh: BoNT F light chain protease inhibition; inhibition, % at 10 µM; Multiplex microsphere protease cleavage assay, flow cytometry; 0.22% of 360,000 active; in the data active = inhibition above about 35%, passing the limit was not always enough; inconclusive = no clear call, values can overlap the other calls; note: plate controls were buffer without enzyme for full effect and enzyme alone for no effect
BoNT A protease: BoNT A light chain protease inhibition; multiplex microsphere protease substrate cleavage, flow cytometry; AID 588499; 0.17% of 360,000 active; inhibition, % at 10 µM; note: plate controls were buffer without enzyme for full effect and enzyme alone for no effect
Bead autofluor: counter-screen for toxin protease inhibitors: compound fluorescence. compound autofluorescence counterscreen, microsphere flow cytometry; hits give high values. fluorescence intensity (no concentration beside the values). 3.1% of 360,000 active. AID 624483; in the data active = fluorescence intensity above about 16000; inconclusive = no clear call, values can overlap the other calls
Anthrax LF prot: blocks Bacillus anthracis lethal factor protease; P15917; multiplex microsphere protease cleavage assay, LF; inhibition, % at 10 µM; 0.12% of 360,000 active; AID 588501; note: plate controls were buffer without enzyme for full effect and enzyme alone for no effect
Target sequence (P15917 whole entry, looked up): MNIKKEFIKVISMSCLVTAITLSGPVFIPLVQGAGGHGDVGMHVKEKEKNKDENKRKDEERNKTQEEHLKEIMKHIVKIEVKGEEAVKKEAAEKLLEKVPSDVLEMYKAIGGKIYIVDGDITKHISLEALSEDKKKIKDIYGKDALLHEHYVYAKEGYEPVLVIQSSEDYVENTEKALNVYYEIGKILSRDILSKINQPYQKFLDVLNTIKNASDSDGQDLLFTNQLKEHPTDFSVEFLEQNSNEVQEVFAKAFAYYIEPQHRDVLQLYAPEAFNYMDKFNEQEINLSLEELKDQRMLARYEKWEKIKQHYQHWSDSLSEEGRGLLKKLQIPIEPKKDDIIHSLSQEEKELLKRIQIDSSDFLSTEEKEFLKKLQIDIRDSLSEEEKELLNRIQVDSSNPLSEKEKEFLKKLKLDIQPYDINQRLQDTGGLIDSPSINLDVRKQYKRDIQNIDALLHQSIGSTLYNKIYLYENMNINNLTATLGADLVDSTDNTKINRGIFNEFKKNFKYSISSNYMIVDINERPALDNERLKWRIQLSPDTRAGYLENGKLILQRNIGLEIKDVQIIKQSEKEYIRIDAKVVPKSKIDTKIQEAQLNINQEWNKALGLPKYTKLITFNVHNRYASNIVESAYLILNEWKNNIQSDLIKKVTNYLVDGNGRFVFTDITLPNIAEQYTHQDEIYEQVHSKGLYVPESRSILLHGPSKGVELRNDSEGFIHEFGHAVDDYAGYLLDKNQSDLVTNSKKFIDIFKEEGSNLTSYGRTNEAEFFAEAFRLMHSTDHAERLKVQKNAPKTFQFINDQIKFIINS
Active calls of the source: *; ? = inconclusive. Cut-off read from the data, not from the text of the source, unless noted: active = inhibition above about 30%; inconclusive = no clear call, values can overlap the other calls; inactive = below that.

SMILES | BoNT-F LC inh | BoNT A protease | Bead autofluor | Anthrax LF prot
CCOC(=O)N1CCN(C(=O)Nc2ccc(Cl)cc2)CC1 | 4 | 0 | 4208 | -2
CCOC(=O)C1=CCN(S(=O)(=O)c2ccccc2Cl)C1c1ccc(C)cc1 (stereo unspecified) | -1 | -1 | 5673 | -2
Cc1ccc(NC(=O)N2CCCC(c3ccccc3)C2)cc1 (stereo unspecified) | -41 | -1 | 3817 | 13
O=C(CN1C(=O)C(=O)N(C2CCCC2)C1=O)Nc1ccccc1OC(F)F | -11 | 0 | 2991 | 1
CCc1nnc(NC(=O)Cn2nc(-c3ccccc3OC)ccc2=O)s1 | 1 | ? | 22524* | -3
CC(=O)c1cccc(S(=O)(=O)N2CCN(CCOc3ccccc3)CC2)c1 | 5 | 0 | 8733 | -8
CCCn1c(SCC(=O)Nc2nc3c(s2)CCCC3)nc2c1c(=O)n(C)c(=O)n2C | -2 | -1 | 23637* | 0
CCOP(=O)(OCC)c1nc(/C=C/c2ccccc2)oc1NCc1ccccc1 | 6 | 0 | 4335 | -6
Cc1cc(NC(=O)CSc2nc3ccsc3c(=O)n2Cc2ccccn2)n[nH]1 | 1 | 0 | 16535* | -4
C[C@@H]1COc2cccc(N3CCC[C@@H]3CO)c2S(=O)(=O)N1 | -1 | 0 | 5431 | 1
CC1(C)CC(=O)C2=C(C1)NC(=O)C21C(C(=O)OC(C)(C)C)=C(N)Oc2ccc(Br)cc21 (stereo unspecified) | 3 | 2 | 22960* | 0
CSc1ncccc1C(=O)N1CCCC(Nc2ccc(C)c(C)c2)C1 (stereo unspecified) | -8 | 0 | 4116 | 0
Cc1ccc(OC(=O)CCC(=O)OCCCC(F)(F)C(F)(F)F)cc1 | -4 | -2 | 24380* | -1
O=c1c2ccccc2nc2n1CCc1ccc(Br)cc1-2 | -2 | 0 | 4270 | -4
COCCCn1c(N)c(C(=O)Nc2ccccc2)c2nc3ccccc3nc21 | ? | -4 | 3998 | 2
CCn1c(CNC(=O)COc2c(C)cccc2C)nnc1SCC(=O)Nc1nccs1 | 10 | 8 | 17164* | -14
O=C1CC(N2CCN(c3nc4ccccc4s3)CC2)C(=O)N1c1cccc(F)c1 (stereo unspecified) | -1 | -2 | 23609* | -8
Cc1ccc(CCNC(=O)CCSCc2ccc(Cl)cc2)cc1 | -7 | 0 | 2213 | -3
COC(=O)NNC(=O)c1ccccc1C | 3 | ? | 22876* | 0
COCCNc1nc(Oc2cccc3ccccc23)c2sccc2n1 | 0 | 0 | 3686 | -7
O=C(CC1NCCNC1=O)Nc1ccc2c(c1)OCO2 (stereo unspecified) | -8 | -2 | 22917* | -5
Cc1c(C(N)=O)sc2ncn(CC(=O)N3CCC(C)CC3)c(=O)c12 | 1 | 1 | 22473* | -6
CC(C)CNC(=O)C1(C)CCCN1C(=O)c1ccc2c(c1)CCO2 (stereo unspecified) | -6 | 0 | 3790 | 4
O=C(Cc1cccs1)N1CCC2(CC1)OCCO2 | -1 | -2 | 20223* | 0
CCCCNC(=O)COC(=O)c1cc(F)c(F)cc1Cl | -1 | 0 | 23808* | -1
SMILES | BoNT-F LC inh | BoNT A protease | Bead autofluor | Anthrax LF prot
CCOc1ccc(/C=C/c2[nH]c(=O)[nH]c(=O)c2[N+](=O)[O-])cc1 | -11 | -3 | 3812 | 3
COc1ccc(C(=O)NC(=S)Nc2nc(C)c(C(=O)N(C)C)s2)cc1 | 0 | -1 | 8423 | 1
Nc1[nH]c(C(=O)c2ccccc2)c(-c2ccc(Cl)cc2)c1C(=O)NCc1ccccc1 | 1 | -2 | 4680 | -8
Cc1ccc(CSCCNC(=O)/C=C/c2ccc(Cl)cc2)cc1 | 3 | 2 | 21860* | 1
CC1(C(=O)Nc2nnc(C(C)(C)C)s2)Cc2ccccc2C(=O)O1 (stereo unspecified) | -12 | -1 | 11347 | -1
COc1ccc(N(C(=O)c2snc(C(N)=O)c2N)C(C(=O)NC2CCCC2)c2ccc(F)cc2)c(OC)c1 (stereo unspecified) | -7 | 0 | 3611 | -18
Cc1cc(C(=O)Nc2c(F)cc(F)cc2Br)c(C)o1 | -6 | -4 | 17675* | 1
COc1ccc(CONS(=O)(=O)c2ccc(NC(C)=O)cc2)cc1Cl | -1 | 1 | 20406* | -6
COc1ccc(OC)c(NS(=O)(=O)c2cccs2)c1 | 5 | 3 | 22109* | -1
COC(=O)[C@@H](NC(=O)Nc1ccc(OC)cc1)C(C)C | -2 | -1 | 8405 | -4
Cc1noc(C)c1COc1ccc(CC(=O)NCCc2ccccc2)cc1 | 8 | 0 | 8573 | -5
O=C(O)CCCNS(=O)(=O)c1ccc(F)cc1 | -3 | -2 | 24742* | -1
Cc1ccc(S(=O)(=O)c2c(N)n(/N=C/c3ccco3)c3nc4ccccc4nc23)cc1 | -4 | 0 | 20865* | -4
C[C@@H]1CN([C@@H](C)CO)C(=O)CCCn2nncc2CO[C@@H]1CN(C)C(=O)Nc1ccc2c(c1)OCO2 | -2 | 0 | 3749 | 1
COc1ccc(OC)c(CCNC(=O)CCCC(=O)n2ncc3cc(C)ccc32)c1 | 2 | 0 | 5869 | 2
CCNC(=S)NNC(=O)c1cccn(Cc2ccc(Cl)cc2)c1=O | -2 | 1 | 22835* | 0
CC1(C(=O)NS(=O)(=O)c2cccc(F)c2)CCN1C(=O)CCC1CCCC1 (stereo unspecified) | -6 | 0 | 3009 | -2
COc1ccccc1-c1ccc(/C=C2\C=CC(=O)O2)o1 | ? | 9 | 6158 | 3
CC1CCN(C(=O)CCCOc2cc(=O)n(C)c3ccccc23)CC1 | -1 | ? | 20059* | 2
CCOC(=O)c1nnn(-c2nonc2N)c1CN1CCCCCC1 | 4 | 1 | 16135* | -2
CCN(CC)CCN1CNC(=S)NC1 | -8 | 0 | 3585 | 1
O=C(O)c1ccc(NS(=O)(=O)/C=C/c2ccccc2)cc1O | 4 | 5 | 21416* | 1
O=C(CCn1c(=O)oc2ccccc21)NCCN1CCc2ccccc2C1 | 5 | 1 | 20382* | 1
CCc1nc2ccc(C(=O)N(C)Cc3ccco3)cn2c1N(C)CCCc1ccccc1 | -2 | 0 | 2789 | -1
COc1ccc(CC(=O)Nc2c3c(nn2-c2ccccc2C)CS(=O)C3)cc1 (stereo unspecified) | 0 | 0 | 20787* | 0
SMILES | BoNT-F LC inh | BoNT A protease | Bead autofluor | Anthrax LF prot
CCc1ccc(C(=O)OCC(=O)N(CCOC)c2c(N)n(Cc3ccccc3)c(=O)[nH]c2=O)cc1 | 47* | 11 | 5761 | 12
CCN1C(=O)/C(=C/c2ccc(C)s2)NC1=S | -5 | 6 | 2768 | 7
C=CCn1c(COc2ccc(F)cc2)nnc1SCC(=O)NC1CC1 | 9 | 4 | 5417 | -4
O=C1CCC(C(=O)OCC(=O)N2N=C3/C(=C/c4ccccc4)CCCC3C2c2ccccc2)N1 (stereo unspecified) | -1 | ? | 20500* | 0
N#CC/C(N)=N/Nc1nc2ccccc2nc1Cc1ccccc1 | -50 | 2 | 2387 | 31*
CCN(CC)C(=O)C1CCCN(C/C=C/c2ccccc2[N+](=O)[O-])C1 (stereo unspecified) | -10 | -4 | 3893 | 1
